Experimental data from ChEMBL document CHEMBL4513216, “Probing the Open Global Health Chemical Diversity Library for Multistage-Active Starting Points for Next-Generation Antimalarials” (ACS Infect Dis, 2020).
Among all 69,000 compounds or so, about 8,600 (12%) showed an effect of 50% or more. The sample holds strong results, similar compounds and a random draw of the others, so the mix is not that of the screen.

tested on: Plasmodium berghei; assay: Screen against P. berghei liver stage (PbLuc), transformed with Luciferase, at 10uM; format: functional, HepG2; conditions: tested at 10 uM

| SMILES | INHIBITION [%] |
| --- | --- |
| CC(=O)c1ccc(NC(=O)NCc2cccc(N(C)C)n2)cc1C | 62.1 |
| c1ccc(CN2CCCn3nnc(CNc4ncccn4)c3C2)nc1 | -18.4 |
| O=C(CCc1nccs1)N1CCN(c2ccccn2)CC1 | 51.1 |
| CCOCC1c2c(cnn2CC2CC2)CCN1C(=O)c1ccncn1 (stereo not given) | 6.72 |
| Cc1cc(C)n(-c2ccccc2NC(=O)NCCS(=O)(=O)CC(C)C)n1 | 32.5 |
| NC(=O)N1CCCN(CC(=O)NCCc2c(F)cccc2F)CC1 | -52.1 |
| CC(=O)N1CCCC1c1nc(C)no1 (stereo not given) | 7.05 |
| CC(C)(C)c1n[nH]c(C2CN(C(=O)CCc3cccs3)CCO2)n1 (stereo not given) | -32.5 |
| O=C(COc1cccc(F)c1)N1C[C@H](CO)C[C@H](CN2CCCC2)C1 | 10.42 |
| COCc1cn(C2CCN(Cc3ccc(Cl)s3)CC2)nn1 | 5.23 |
| Cc1nnc(NCc2ccccc2F)c(C#N)c1C | 1.35 |
| CCOC(=O)N1CCN(c2nc(NC)c3ccccc3n2)CC1 | 45 |
| Fc1ccccc1CN1CCCC2(CCN(c3ncccn3)C2)C1 (stereo not given) | 74.9 |
| Clc1cccc(C[C@@H]2NCCC[C@@H]2Nc2cccc(Cl)c2)c1 | 92.6 |
| Cc1cccc(N2CCN(c3ccn4c(=O)[nH]nc4n3)CC2)c1C | 65.8 |
| N#Cc1ccc(CN2CCCCC2Cn2cccn2)cc1 (stereo not given) | -32 |
| COCC1COCCC12CCN(S(=O)(=O)c1ccccc1)CC2 (stereo not given) | -27.1 |
| COCCO[C@H]1CCN(C(=O)c2ccco2)[C@H]1Cc1cnn(C)c1 | -22.5 |
| O=C1CCC(c2nc(C3CCNCC3)no2)N1 (stereo not given) | 55.8 |
| O=C1CSC(c2ccc(O)c(Cl)c2)c2c(n(C3CCOCC3)[nH]c2=O)N1 (stereo not given) | 15 |

| SMILES | INHIBITION [%] |
| --- | --- |
| NC(=O)CCC1CCCN(Cc2cnc(N3CCCCC3)nc2)C1 (stereo not given) | 67.8 |
| CC(C)Oc1cccc2c1c(NC(=O)CN(C)C)nn2CC(F)(F)F | 7.77 |
| Cn1ccnc1CN1CCO[C@H]2C(CNC(=O)c3ccco3)CC[C@@H]21 (stereo not given in full) | 16.9 |
| CC(C(=O)Nc1ccc(C#N)cc1)N1CCc2ccccc21 (stereo not given) | -45.2 |
| CCn1ncc2c1CN(C(=O)Cc1cccs1)CC2COC (stereo not given) | -27.9 |
| CC(=O)N1CCc2[nH]cnc2C12CCN(C(=O)CCn1cccn1)CC2 | 35.2 |
| Cc1ccc(OCCN(C)C(C)c2cccc(S(N)(=O)=O)c2)cc1 (stereo not given) | -31.8 |
| CCn1nc(C)c(CCNC(=O)C2CCCN(CC(N)=O)C2)c1C (stereo not given) | 18.8 |
| CNCCc1nc2cc(Cl)ccc2[nH]1 | 31.9 |
| CN(C)Cc1cnc(C2CCN(C(=O)c3cccc(Cl)c3)C2)[nH]1 (stereo not given) | 12.375 |
| COC(=O)CSCc1noc(-c2ccc(Cl)cc2)n1 | 46.6 |
| CC(C)c1ncncc1C(=O)N1CCN(Cc2ccccn2)CC1 | 5.9 |
| Cc1cnccc1CCNC(=O)Nc1cnc(N(C)C)nc1 | 42.3 |
| Cc1nc(CN2CCC(N(C)Cc3nnc(C4CC4)n3C)C2)oc1C (stereo not given) | 16.8 |
| CC(C)c1nnsc1CN1CCc2[nH]nc(-c3ccc(Cl)cc3)c2C1 | 50.1 |
| CNc1cccc(C2CCCN(C(=O)c3ccn(C)n3)C2)n1 (stereo not given) | 26.3 |
| CNc1nccc(-c2cnc3sc(C)c(C)n3c2=O)n1 | -4.82 |
| c1coc(CN2C[C@@H]3CCCO[C@@H]3[C@H](N3CCCC3)C2)c1 | 24.5 |
| O=c1c2ccccc2nc2n1C(CSc1cccc(C(F)(F)F)c1)CN2 (stereo not given) | 37.8 |
| CS(=O)(=O)CCN1CCCC1c1noc(C2CC2)n1 (stereo not given) | -38.2 |

| SMILES | INHIBITION [%] |
| --- | --- |
| OCc1cc(C2CCCN2c2ncccn2)n[nH]1 (stereo not given) | 12.27 |
| CC(c1cccc(F)c1)N1CCN(Cc2nccn2C)CC1 (stereo not given) | -39.7 |
| Cc1nn(C)c(C)c1OCC(=O)NCC(O)c1ccsc1 (stereo not given) | 29.7 |
| COCCN1CCC(CNC(=O)C2(c3ccc(F)cc3)CCC2)CC1 | 8.64 |
| O=C(NCCN1CCC(c2cccs2)CC1)c1ccc(F)cc1Cl | 56.6 |
| CCN(Cc1cccc2c1OCO2)C(=O)Nc1cn[nH]c1 | -16 |
| c1coc(CN2CCCn3c(nnc3Cn3cccn3)C2)c1 | 4.68 |
| CSCc1cc(F)ccc1CNC(=O)N1CCOCC1 | 13.1 |
| COc1cc(N2CCCC3(CCN(c4cncnc4)C3=O)C2)ncn1 (stereo not given) | 53 |
| Cc1cc(C(=O)N2CCS(=O)(=O)CC2)c(C)o1 | -9.21 |
| COc1ccccc1NC(=O)CC(C)NCCc1sc(C)nc1C (stereo not given) | 71.3 |
| CCOc1ccc(C(=O)CCC(=O)N(C)Cc2nc(C)c[nH]2)cc1C | 63.4 |
| CCc1cc(NCc2ccccc2CN2CCCC2)n2ncnc2n1 | 11.1 |
| c1csc(CN2CCc3c(CNc4nncs4)cncc3C2)c1 | 42.7 |
| Cc1nc(CNC(=O)N(CCCO)C2CCc3ccccc32)oc1C (stereo not given) | 21.6 |
| Cc1nc(CN2C(=O)COC3(CCN(Cc4ccco4)CC3)C2C)cs1 (stereo not given) | -4.86 |
| O=C(Nc1cnn(CCN2CCOCC2)c1)c1ccccc1O | 55.9 |
| CCOc1ccc(Cl)c(C(=O)N2CCN(c3ncccn3)CC2)n1 | 1.78 |
| CC(C)COc1cncc(N2CCCN(c3ncccn3)CC2)n1 | 50.4 |
| CC(=O)N1CCN([C@@H]2CC[C@@H](NC(=O)c3cc(C)cs3)[C@H]2O)CC1 | 33.7 |
